# Test results: PubChem BioAssay AID651780 (The Scripps Research Institute Molecular Screening Center, 2012)
# The whole screen tested about 2,400 compounds, of which about 1,800 (75%) were called active. The set was probably picked from earlier hits. A selection follows. Unmarked numbers belong to inactive results. Cut-off read from the data, not from the text of the source: active = inhibition above about 22%; inactive = the rest.
# Assay: calcium response inhibition in counter-screen line – cell-based, fluorescence, counter-screen for hTAAR1 antagonist project (AID 651780);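 note: CHO-Ga16 host cells stimulated with ATP at an EC80 level; 0% = agonist EC80 plus vehicle and 100% = vehicle without agonist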
# Details: counterscreen cell line, antagonist mode, at 3 µM, hits give high values
row,SMILES,inhibition
1,C=CCn1c(SCc2cccc(F)c2)nc2cc(C(=O)N3CCC(C(N)=O)CC3)ccc2c1=O,25.6% (active)
2,CNC(=O)c1ccsc1NC(=O)c1ccc(S(=O)(=O)N2CCc3ccccc32)cc1,32.3% (active)
3,COc1ccc(C(=O)Oc2ccc(-c3nnco3)cc2)cc1S(=O)(=O)N1CCOCC1,25.1% (active)
4,C/C(=N\Nc1ncc(Cl)cc1Cl)c1ccc(S(=O)(=O)NCc2ccco2)cc1,28.7% (active)
5,C[C@@H]1CN([C@@H](C)CO)S(=O)(=O)c2ccc(C#Cc3cccc(F)c3)cc2O[C@H]1CN(C)S(=O)(=O)c1cn(C)cn1,38.3% (active)
6,COc1ccc(S(=O)(=O)N(CC(=O)NCc2ccco2)c2ccc(F)cc2)cc1,19.3%
7,COc1cc(SC#N)ccc1N=Cc1c(C)[nH]n(-c2ccc(C)cc2)c1=O,87.2% (active)
8,COC(=O)Cc1nnn2c1[C@H](C)[C@H](c1ccccc1Br)OCC2,0.66%
9,COc1ccc(CN(C)C(=O)c2cc(-c3ccc(C)cc3C)nc3ccccc23)c(OC)c1OC,28% (active)
10,COc1cc(OC)cc(C(=O)OCC(=O)Nc2sccc2C(N)=O)c1,27.8% (active)
11,COc1ccc(C2=NOC(Cn3nc(C(=O)NCc4ccc5c(c4)OCO5)cc3-c3ccccc3)C2)cc1 (centres undefined),34.1% (active)
12,O=C(NCCN1C(=O)S/C(=C\c2cccnc2)C1=O)c1ccc(S(=O)(=O)N2CCCC2)cc1,13%
13,O=C(NCCN1CCOCC1)c1ccccc1N1C(=O)[C@@H]2Cc3c([nH]c4ccccc34)C(c3cccc(Cl)c3)N2C1=O (some centres undefined),26.3% (active)
14,Cc1ccccc1OCC(=O)Nc1ccc(N2CCN(C(=O)C(C)C)CC2)c(Cl)c1,43.2% (active)
15,O=C(Nc1ccccc1-c1nnn(CC(=O)N2CCN(c3ccccc3)CC2)n1)c1cccs1,36.9% (active)
16,O=C(NCC1CCCO1)c1cc2c([nH]c3ccccc32)c(-c2ccc(F)cc2)n1 (centres undefined),30.9% (active)
17,Cc1nc(N2CCN(c3ccccn3)CC2)c2c(C)c(C(=O)Nc3ccc(F)cc3)sc2n1,36.4% (active)
18,O=C(Oc1ccc(-c2nnco2)cc1)c1ccc(F)c(S(=O)(=O)N2CCOCC2)c1,32.8% (active)
19,CCOC(=O)C1=C(NC(=S)NC(=O)c2ccccc2)c2ccccc2CC1(C)C,24.8% (active)
20,COc1ccc(C(=O)Nc2cccc(NC(=O)c3ccc(OC)cc3OC)n2)c(OC)c1,22.6% (active)
21,CCc1ccc2c(c1)NC(=O)C2(C)Cc1ccc(OC(F)(F)F)cc1 (centres undefined),4.79%
22,COc1ccc(C(=O)Nc2ccccc2C(=O)N/N=C/c2ccc(O)c(OC)c2)cc1,38.3% (active)
23,COc1ccc(Cl)cc1NC(=O)CCS(=O)(=O)c1cc2c(cc1C)NC(=O)CO2,23.5% (active)
24,Cc1ccc(-n2c(C)cc(/C=N\NC(=O)CC(=O)NC(C)C)c2C)cc1,7.15%
25,COc1ccc(-c2cc(C(=O)N(C)CC(=O)Nc3ccccc3Cl)c3ccccc3n2)cc1OC,27.4% (active)
26,COc1ccc(NC(=O)c2cc(-c3ccc(C)o3)nc3ccccc23)cc1,36.1% (active)
27,C=CCC[C@H](Cc1ccc(F)cc1)C(=O)OC[C@H](C)NC(=O)[C@H](CC=C)CC(=O)N(CCO)Cc1ccccc1,27.6% (active)
28,C=CCc1cc(S(=O)(=O)c2ccc(O)c(CC=C)c2)ccc1O,18.2%
29,CCC(=O)Oc1cccc(C(=O)Nc2ccc(-c3nnc(-c4ccco4)o3)cc2)c1,26.1% (active)
